The whole screen tested about 69,000 compounds, of which about 8,600 (12%) showed an effect of 50% or more. The list comes from a sample in which strong results are over-represented; it also holds similar structures and randomly drawn compounds.
System: Plasmodium berghei
Experiment: Screen against P. berghei liver stage (PbLuc), transformed with Luciferase, at 10uM
Assay type: functional, HepG2
Settings: tested at 10 uM

SMILES	INHIBITION [%]
COCCN1CCC(CN(CC2CCCO2)C(=O)Cn2cccn2)CC1 (configuration not stated)	15.4
O=c1n(CCSCCOc2ccc(Br)cc2)nc2ccccn12	2.49
CC(=O)NCCNC(=O)c1cnc2c(c1)nc(-c1ccccc1Cl)n2C	-76.5
Cc1ccc2oc(SCC(=O)NC(C)(C)C)nc2n1	49.1
Cc1ccc2c(n1)N(C)CCN(C(=O)NC1CC1)C2	1.28
COc1ccc(N2CCOCC3(CCCN(c4cnccn4)C3)C2)cc1 (configuration not stated)	53.9
Cc1oc(-c2ccco2)nc1CN1CCc2cnc(C(C)C)nc2C1	21.9
CCCNC(=O)C1(CC2CC(c3ccccc3OC)=NO2)CCOCC1 (configuration not stated)	29.2
CN1CCC(N[C@@H]2CO[C@H](CNC(=O)c3cccs3)[C@H]2O)CC1	17.4
COc1cccc(OCCn2c(C)c(C)oc2=O)c1	31.4
O=C(c1ccc(Cl)o1)N1CCCC(c2cc(C(F)(F)F)[nH]n2)C1 (configuration not stated)	63.4
CC(C)N1CCC(C(=O)N(C)CC(=O)c2ccc(O)cc2)CC1	23.6
Cc1n[nH]c(C)c1NC(=O)CN1CCCC1Cn1cncn1 (configuration not stated)	30
O=C(c1nn[nH]c1Nc1ccc(Cl)cc1)N1CCCCCC1	72
CC[C@H]1NCCC[C@]12CCC(=O)N2Cc1ccncc1	17.4
CC(=O)OCc1ccc(CN2CCCCCC2c2cc(C)no2)o1 (configuration not stated)	18.3
CNc1cc(N2CCCC2CNCc2cccnc2C)ncn1 (configuration not stated)	21.5
Cc1nn2cccnc2c1C(=O)N1CCCC(n2ccnc2C)C1 (configuration not stated)	2.3
CNc1nc(C)c(C(=O)N2CCCCC2CN2CCCCCC2)s1 (configuration not stated)	50

SMILES	INHIBITION [%]
O=c1c(NCCO)c(N2CCN(c3ccccc3)CC2)c1=O	29.8
CC(C)NC(=O)Cn1cc(OCc2ccc(F)cc2)c(=O)cc1CO	27.5
CN1CCCN(c2ccc(F)cc2CNC(=O)c2ccsc2)CC1	79.7
Cc1noc2ncnc(NC(CC(C)(C)C)c3cccnc3)c12 (configuration not stated)	23.5
CSCc1cc(F)ccc1CNCc1ccncc1	24.2
CC(C#N)CN(C)Cc1nc2c(cnn2C)c(=O)[nH]1 (configuration not stated)	5.72
Cc1csc(C2(NCc3ccc(OCC(F)F)cc3)CCCC2)n1	14.5
CC(C)CN1CCC2(CC(C(=O)NCc3cccnc3)=NO2)C1 (configuration not stated)	-11.6
COc1cc(C)nc(N2CCN(C(=O)CN(C)C(C)C)CC2)n1	59.9
CCc1nc(C2CCCN2C(=O)CCn2cncn2)no1 (configuration not stated)	30.8
Cc1cc(C(=O)N2CCCC2c2c(C)nn(C)c2C)no1 (configuration not stated)	23.5
Cn1ccnc1C(NCc1ccccc1)c1ccc(F)cc1 (configuration not stated)	32.9
O=C(Nc1cccc2c1CCCC2)c1cccnc1N1CCCNCC1	53
Cn1cc(CN2CCCC3(CCCCN3S(C)(=O)=O)C2)cn1 (configuration not stated)	18.3
CN1CC(=O)N(c2cnn(C)c2)CC12CCN(Cc1nccn1C)C2 (configuration not stated)	11.8
Cc1nc(C(=O)N2CCN(S(=O)(=O)N(C)C)CC2)c(-c2ccccc2)s1	36.6
CCC1CN(CCCNS(C)(=O)=O)c2ccccc2O1 (configuration not stated)	50.1
CCN(CC)C(=O)CN1CCc2c(nc(C3CCNCC3)nc2NC)C1	-3.94
O=C(Nc1ccccc1F)c1nn(C2CCS(=O)(=O)C2)c2c1CCCC2 (configuration not stated)	85.5

SMILES	INHIBITION [%]
CCn1cc(Br)c(C(=O)NCc2ccc(F)cc2)n1	-34
c1cc(-c2ccc3nc(C4CCN(CC5CC5)CC4)nn3c2)ccn1	47.9
CCS(=O)(=O)N1CCC2(CCN(CC(=O)N(C)C)C2=O)CC1	37.1
CCN1C[C@H]2CCN(C(=O)NC)CC[C@H]2S1(=O)=O	-0.813
Cc1c(Cn2c(=O)cnc3ccccc32)cnn1C	34
COCCNCc1cc2c(C)cc(C)cc2n2c(=O)n(C)nc12	48.6
CN(CC(=O)NCc1ccco1)Cc1nc2c(s1)CCCC2	40.8
CN(C)C1CC2(CCN(C(=O)c3csnn3)CC2)c2ccccc21 (configuration not stated)	-22.1
Cc1ccc(-c2cc(C3=NC(=CN4CCN(C)CC4)NO3)[nH]n2)cc1	41.8
CC(=O)NCC1CCC2(CCN(c3nccc(C4CCCC4)n3)CC2)O1 (configuration not stated)	42.1
Cn1nccc1-c1ncc2c(c1C(=O)O)CCN(Cc1ccncc1)C2	20.1
CC(C)(C)C(=O)N1CCCc2c(cnn2-c2ccccc2)C1	-43.9
O=C(Nc1cccnc1)C1CN(C(=O)c2ccc3c(c2)OCO3)C1	34.6
O=C(CCC1CCCC1)N1C[C@@H]2CC[C@H]1CN(Cc1ccncc1)C2	27.6
Cc1ccc(O[C@@H]2C[C@H]3CN(C(=O)c4cnccn4)CCN3C2)cc1	-28.8
Cc1cccc(CN2CCCC3(CCN(C4CCSCC4)C3)C2=O)c1 (configuration not stated)	39.9
CN(Cc1n[nH]c2c1CCC2)C(=O)c1cc(-c2cccn2C)n[nH]1	-7.53
CCCc1noc(C2CCN(C(=O)C3CCCO3)CC2)n1 (configuration not stated)	13.9
CN1CC(Nc2ccc(Br)cc2C#N)CCC1=O (configuration not stated)	58.9
